Assay outcomes (PubChem BioAssay)
PAX8 reporter: inhibitors of PAX8-driven TPO luciferase reporter, primary screen, RMG-I cells, single concentration; SteadyGlo, 24 h; inhibition, % at 12.6 µM; 360,000 compounds, 1.2% hits;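 active = mean replicate inhibition at least 60% with every replicate also reaching 60%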;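 also: luciferase light reporting Pax8 driven TPO promoter activity; plate controls were median of neutral control wells for no effect and mitoxantrone controls for full effect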
TWEAK-Fn14 inh: inhibitors of TWEAK-Fn14 signaling, primary screen, luciferase reporter cells, uHTS | TWEAK-stimulated Fn14 reporter cells, luciferase luminescence, 8 h | 360,000 compounds, 2% hits | AID 1159606, 2016 | inhibition, % at 10 µM; in the data active = inhibition above about 50%
LGR2 antag: inhibitors of bursicon-induced LGR2 CRE-luciferase signal, primary screen, cell-based, HEK293, CRE-luciferase reporter, bursicon stimulation. inhibition, % at 9.99 µM. AID 720647, 2013. bursicon-stimulated, 4 h. 380,000 compounds, 0.35% hits. Drosophila bursicon receptor LGR2 (rickets);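 active = drop in luminescence signal, shown as inhibition above about 50% in the replicate tests, limit read from the data, passing the limit was not always enough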;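 also: agonist challenge used bursicon conditioned medium at about half maximal strength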
TROY signal inh: inhibitors of TROY-driven NF-kB signaling, primary screen, Q293 LMP1-TROYcd cells, NF-kB luciferase, uHTS; Q293 LMP1-TROYcd NF-kB luciferase reporter, 4 h; inhibition, % at 10 µM; 360,000 compounds, 0.98% hits;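 active = compounds whose plate-normalised and pattern-corrected inhibition of the luciferase reporter signal at the single screening dose is 50% or more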
EWS-Fli inh: EWS/Fli-driven NR0B1 reporter inhibitors, primary screen, A673 cells, NR0B1 luciferase, luminescence, MLPCN library; 350,000 compounds, 0.67% hits; viability-normalised; inhibition, % at 12.6 µM;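 active = mean inhibition of at least 50% after viability correction, with every replicate also passing that limit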;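 also: firefly luciferase signal divided by Alamar Blue viability fluorescence both relative to DMSO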
EBV LMP1 NFkB: EBV LMP1-driven NF-kappaB luciferase reporter inhibitors, primary screen, cell-based, luminescence, single point; LMP1-induced NF-kappaB luciferase reporter cells; inhibition, % at 12.5 µM; 350,000 compounds, 0.69% hits; in the data active = inhibition above about 41%;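 also: 0% = neutral control wells and 100% = reference inhibitor control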
* marks the source's active call; other numbers are inactive results; ? = inconclusive; . = not tested or not shown. Compounds with a hit are over-represented: about 3.2% of the library has one in this group of screens.

SMILES	PAX8 reporter	TWEAK-Fn14 inh	LGR2 antag	TROY signal inh	EWS-Fli inh	EBV LMP1 NFkB
COc1ccc(S(=O)(=O)Nc2ccc3c(c2)C(=O)N([C@H](C)CO)C[C@@H](C)[C@H](CN(C)S(=O)(=O)c2ccc(F)cc2)OCCCC[C@@H](C)O3)cc1	55	.	9	.	13	.
CN(C)CCOC1c2ccccc2CSc2ccccc21 (configuration not stated)	13	1	-4	-3	9	7
Brc1ccc(-c2nc(-c3ccccn3)no2)o1	.	91*	75*	56*	.	?
Nc1ncnc2c1ncn2[C@@H]1O[C@H](CO)[C@@H](O)[C@H]1O	-10	-57	-14	-2	-7	3
O=C(Nc1ccc(Cl)cc1)N[C@H]1CC[C@@H](CCNS(=O)(=O)c2ccccc2F)O[C@@H]1CO	23	.	-2	.	-10	.
O=C(Nc1ccccc1O)c1ccc(NS(=O)(=O)c2cccc3cccnc23)cc1	28	-170	-45	-1	43	47*
Cc1ccc(S(=O)(=O)Nc2ccc3c(c2)CC(=O)N([C@@H](C)CO)C[C@H](C)[C@@H](CN(C)C(=O)Nc2ccc(C(F)(F)F)cc2)O3)cc1	88*	.	8	.	9	.
CCN(c1ccccc1)S(=O)(=O)c1cc(C(=O)Nc2ccc(F)c(F)c2)ccc1F	21	80*	.	63*	15	14
O=C(Nc1ccc(C(F)(F)F)cc1)N[C@H]1CC[C@H](CC(=O)N2CCCCC2)O[C@H]1CO	3	.	15	.	0	.
c1ccc2sc(Sc3ncnc4sccc34)nc2c1	47	83*	-26	17	-24	7
COc1ccc(-c2cc(C(F)(F)F)nc(S(=O)(=O)CCCC(=O)Nc3cc(C)on3)n2)cc1OC	90*	96*	90*	52*	5	-1
C[C@@H]1CCCCO[C@H](CN(C)C(=O)Nc2ccc(C(F)(F)F)cc2)[C@@H](C)CN([C@@H](C)CO)C(=O)c2cc(NS(=O)(=O)c3ccc(F)cc3)ccc2O1	85*	.	18	.	-10	.
COC(=O)C1=C(C)N(Cc2ccccc2)C(=NCc2cccc(C(F)(F)F)c2)N[C@H]1c1cccc(F)c1	59	-13	-8	-5	39	8
COc1cccc(-c2cnc3c(NC=O)cc(-c4ccc(OC)cc4OC)cn23)c1	99*	21	-28	12	32	.
C[C@@H](O)C#Cc1ccc2c(c1)O[C@@H](CN(C)Cc1ccccn1)[C@@H](C)CN([C@@H](C)CO)S2(=O)=O	.	.	12	.	-2	.
Cc1ccc2nc(NCCc3ccc(Cl)cc3)c3nncn3c2c1	-8	-26	8	-1	-4	5
COc1ccc(-c2n(Cc3ccccc3)c3ccccc3[n+]2Cc2ccccc2)cc1	89*	38	27	50*	44	1
CCc1ccc(CNC(=O)C2CCN(S(=O)(=O)N3CCCCC3)CC2)cc1	81*	10	2	3	-8	-12
COc1ccc2oc(C(=O)N3CCc4ccccc43)c(C)c2c1	-72	73*	59*	63*	.	37
Cc1noc(C)c1NC(=O)N[C@@H]1CC[C@H](CC(=O)N2CCCCC2)O[C@H]1CO	-16	.	-22	.	2	.
OC[C@H]1[C@@H](c2ccc(-c3cccc(F)c3)cc2)[C@@H]2CN(CCC(F)(F)F)CCCCN12	-4	.	1	.	8	.
COc1ccc(NC(=O)Nc2ccc3c(c2)CC(=O)N([C@@H](C)CO)C[C@H](C)[C@H](CN(C)Cc2ccc(Oc4ccccc4)cc2)O3)cc1	-13	.	0	.	-4	.
Cc1noc(C)c1S(=O)(=O)Nc1ccc2c(c1)CC(=O)N([C@H](C)CO)C[C@@H](C)[C@@H](CN(C)S(=O)(=O)c1cccs1)O2	.	.	-28	.	1	.
Cc1ccc(C(=O)Nc2ncc([N+](=O)[O-])s2)cc1	87*	100*	.	80*	76*	68*
O=S(=O)(CC(CN1CCCCC1)N1CCCCC1)c1ccccc1 (configuration not stated)	64*	17	9	32	-5	25
[O-][n+]1c(/C=C/c2ccccc2)ccc2ccccc21	-21	66*	-42	-43	38	-16
CC[n+]1c(/C=C2\Sc3ccccc3N2C)ccc2cccc(C)c21	61*	85*	81*	64*	44	-14
S=c1[nH]cnc2scc(-c3ccc(Cl)cc3)c12	14	26	8	68*	22	.
O=C1C(=Cc2ccccc2[N+](=O)[O-])Cc2ccccc21	-24	95*	4	12	38	12
